Screening data (PubChem BioAssay)
Rows were chosen to be rich in hits. Some 3.3% of all compounds tested hit in one or more screens of this group.
PLK1 kinase inh: PLK1 (human) kinase inhibition. AID 619. inhibition, % at 10 µM. 97,000 compounds, 0.53% hits. P53350. recombinant PLK1 kinase, TR-FRET peptide phosphorylation;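 active = inhibition of 50% or more in the single-concentration screen; inactive = inhibition below 50%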
ERa coact pot: ER-alpha (human) coactivator binding potentiation; P03372; TR-FRET ERalpha-LBD/SRC-Cy5 coactivator binding, 2 h; 100 = basal binding, no effect; coactivator binding (% of control), % at 25.6 µM; 86,000 compounds, 1.3% hits; in the data active = activity above about 200%;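 note: binding measured in presence of low estradiol as agonist stimulus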
Target sequence (P03372 whole entry, looked up, the tested form may be a part): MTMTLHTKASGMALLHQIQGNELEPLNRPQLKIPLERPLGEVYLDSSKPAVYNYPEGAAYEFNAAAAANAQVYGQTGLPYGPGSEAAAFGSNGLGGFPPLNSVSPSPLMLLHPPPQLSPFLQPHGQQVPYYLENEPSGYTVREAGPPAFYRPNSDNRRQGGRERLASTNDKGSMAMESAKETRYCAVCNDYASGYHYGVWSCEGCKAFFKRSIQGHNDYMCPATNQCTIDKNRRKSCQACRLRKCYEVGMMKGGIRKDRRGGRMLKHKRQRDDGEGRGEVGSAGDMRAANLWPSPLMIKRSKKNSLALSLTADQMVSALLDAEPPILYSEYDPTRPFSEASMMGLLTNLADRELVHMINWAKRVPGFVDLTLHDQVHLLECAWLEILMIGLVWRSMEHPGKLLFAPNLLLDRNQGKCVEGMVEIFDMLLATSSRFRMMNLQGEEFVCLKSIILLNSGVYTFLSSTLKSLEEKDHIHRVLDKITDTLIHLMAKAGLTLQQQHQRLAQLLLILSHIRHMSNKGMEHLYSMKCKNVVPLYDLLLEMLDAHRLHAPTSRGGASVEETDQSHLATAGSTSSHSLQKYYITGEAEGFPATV
ERa coact inh: blocks coactivator binding to human estrogen receptor alpha; P03372; AID 629; 86,000 compounds, 1.7% hits; TR-FRET ER-alpha LBD / SRC-1 peptide, estradiol-bound; inhibition, % at 25.6 µM; in the data active = inhibition above about 50%
PLK1 PBD inh: inhibitors of human Plk1 polo box domain binding | P53350 | Plk1 PBD phosphopeptide binding, fluorescence polarization | inhibition, %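 (tested at about 20 µM)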 | 97,000 compounds, 0.13% hits | AID 693; in the data active = inhibition above about 34%, passing the limit was not always enough
ERb coact inh: ER-beta (human) coactivator binding inhibition | 86,000 compounds, 1.3% hits | Q92731 | TR-FRET ER-beta LBD / SRC1-Cy5 peptide binding; receptor agonist-loaded with 1 µM estradiol | inhibition, % at 25.6 µM;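 active = compounds whose percent inhibition of the receptor-coactivator binding signal exceeds about 50% in the single-dose screen, limit read from the data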
Smad3 FoxH1 inh: Smad3 (human) transcription factor binding inhibition; P84022; TR-FRET Smad3/Dy647-FoxH1 peptide binding, europium anti-His; inhibition, % at 25 µM; 88,000 compounds, 0.29% hits; AID 630;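 active = compounds that reduce the energy-transfer binding signal between the protein and its labelled peptide by more than half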
Each line names hits and unclear results; the compound was inactive in the other large screens; [ ] = dose if it differs, or a comment.

CCOC(=O)CSc1cccc2cccnc12	ERa coact pot 237[fluorescence artefact?]
COc1cccc(N2CCCn3c2nc2c3c(=O)n(CCN3CCOCC3)c(=O)n2C)c1	none
CCn1cc(C(=O)N=c2sc3ccccc3n2C)c(=O)c2ccc(C)nc21	ERa coact pot 250
COc1ccc2c(c1)c(=O)oc1cc(OCC(=O)N3CCc4ccccc4C3)ccc12	ERa coact pot 237[fluorescence artefact?], ERa coact inh 71[fluorescence artefact?], ERb coact inh 62
CCc1ccc2[nH]c(=O)c(C3C(C#N)=C(N)Oc4c3ccc3cccnc43)cc2c1 (stereo not given)	ERa coact inh 80, ERb coact inh 50
O=C(Nc1ccccc1F)C1CCCN(S(=O)(=O)c2cccc3cccnc23)C1 (stereo not given)	ERb coact inh 53[fluorescence artefact?]
O=C1OC2(c3ccc(O)cc3Oc3cc(O)ccc32)c2c1c(-c1ccccc1)c(-c1ccccc1)c(-c1ccccc1)c2-c1ccccc1	none (no result: PLK1 kinase inh, ERa coact pot, ERa coact inh, PLK1 PBD inh, ERb coact inh)
Cc1nn2c(c1-c1ccc(Cl)cc1)N=C(c1ccco1)CC2c1ccccc1 (stereo not given)	none
Cc1nc(/C=[N+](\[O-])C(C)(C)/C=N/O)n(O)c1C	ERb coact inh 56[fluorescence artefact?]
COc1ccc(-c2ccc(C#N)c(SCC(=O)Nc3sc4c(c3C#N)CCC4)n2)cc1OC	ERa coact inh 84[fluorescence artefact?], ERb coact inh 65[fluorescence artefact?]
Cc1ccc2oc(-c3ccc(NC(=O)CC(C)C)cc3)nc2c1	ERa coact pot 225.0[fluorescence artefact?]
C/C(=N\NC1=NCCN1)c1cn(C2=NCCN2)nc1C	Smad3 FoxH1 inh 93.2 (no result: PLK1 kinase inh, ERa coact pot, ERa coact inh, PLK1 PBD inh, ERb coact inh)
Cc1ccccc1Nc1nc(N)nc(CSc2nc3ccccc3c(=O)n2C)n1	ERa coact inh 78
Cc1nnc2sc(-c3ccc(NC(=O)c4ccc(-c5ccc(Br)cc5)o4)cc3)nn12	ERa coact inh 69.3
NCCC[C@@H](N)C(=O)O	none (no result: PLK1 kinase inh, ERa coact pot, ERa coact inh, PLK1 PBD inh, ERb coact inh)
Cc1cc2cc(CNC(=O)Nc3cccc(Cl)c3)ccc2n1C	ERa coact pot 215[fluorescence artefact?]
Cc1sc2nc(CN(Cc3cccs3)C(=O)NC3CCCCC3)[nH]c(=O)c2c1C	PLK1 kinase inh 57 (no result: ERa coact pot, ERa coact inh, ERb coact inh, Smad3 FoxH1 inh)
CC(C)(/C=N/O)/[N+]([O-])=C/c1ccco1	none
Cc1c(NC(=O)C(C)N2C(=O)c3ccccc3C2=O)c(=O)n(-c2ccccc2)n1C (stereo not given)	none
c1cncc(CSc2ncnc3nc[nH]c23)c1	none (no result: PLK1 kinase inh, ERa coact pot, ERa coact inh, PLK1 PBD inh, ERb coact inh)
Cc1oc(-c2ccc(Cl)cc2)nc1CN1CCCC(C(=O)N2CCN(C(=O)c3ccco3)CC2)C1 (stereo not given)	PLK1 kinase inh 62
COC(=O)c1sc2nc(-c3ccco3)ccc2c1N	ERa coact inh 54.3, ERb coact inh 73.2
CSc1c(-c2ccccc2)nc2ccc(Cl)cc2c1C(=O)O	none (no result: ERa coact pot, ERa coact inh, ERb coact inh, Smad3 FoxH1 inh)
Cc1cccc(NC(=O)Cn2nnc(-c3cccs3)n2)c1C	none
CCn1c(NN)nc2sc3c(c2c1=O)CCC3	ERb coact inh 52.2
NC(=O)c1sc2nc(-c3ccco3)ccc2c1N	none (no result: ERa coact pot, ERa coact inh, ERb coact inh, Smad3 FoxH1 inh)
CCOC(=O)C1=C(c2ccccc2)NC(SCC(=O)NC2CCCCC2)=C(C#N)C1c1ccco1 (stereo not given)	ERa coact pot 364.2[fluorescence artefact?]
Cc1ccc(C(=O)CSC2=C(C#N)C(c3ccco3)C3=C(CC(C)(C)CC3=O)N2)cc1 (stereo not given)	ERa coact pot 200.4
CCOc1ccc(C2CC(c3ccccc3)Nc3nc(N)nn32)cc1 (stereo not given)	none (no result: PLK1 kinase inh, PLK1 PBD inh)
CN1CCN(CN2C(=O)[C@H]3[C@H]4C=C[C@@H]([C@@H]3C2=O)[C@H]2[C@@H]3C(=O)N(CN5CCN(C)CC5)C(=O)[C@@H]3[C@@H]42)CC1	Smad3 FoxH1 inh 56.5 (no result: PLK1 kinase inh, ERa coact pot, ERa coact inh, PLK1 PBD inh, ERb coact inh)
O=C(O)c1ccc2c(c1C(=O)O)C(=O)OC2(c1ccc(O)cc1)c1ccc(O)cc1	Smad3 FoxH1 inh 77.9 (no result: PLK1 kinase inh, ERa coact pot, ERa coact inh, PLK1 PBD inh, ERb coact inh)
Cc1ccccc1Nc1nc(N)nc(CSc2nc3ccccc3c(=O)n2CCCO)n1	none (no result: PLK1 kinase inh, PLK1 PBD inh)
CCc1nc(SCC(=O)Nc2nccs2)c2oc3ccccc3c2n1	ERa coact inh 56[fluorescence artefact?] (no result: PLK1 kinase inh, PLK1 PBD inh)
Cc1ccc(-c2nc3ncccc3o2)cc1NC(=O)COc1ccccc1	none
CCc1nc2sc3c(c2c(=O)n1N)CCC3	none
CCOc1ccc2nc(SCC#N)c(C#N)cc2c1	ERa coact pot 252
O=C1C2C3C=CC(C2C(=O)N1CCCO)C1C2C(=O)N(CCCO)C(=O)C2C31 (stereo not given)	none (no result: ERa coact pot, ERa coact inh, ERb coact inh, Smad3 FoxH1 inh)
COc1ccc2c(c1)c(=O)oc1cc(OCC(=O)N3CCC(C)CC3)ccc12	ERa coact inh 59, ERb coact inh 60
CN1CCC[C@H]1c1cccnc1.O=C(O)c1ccccc1O.O=C([OH2+])c1ccccc1O.O=C([OH2+])c1ccccc1O.[Mn+2]	none (no result: PLK1 kinase inh, ERa coact pot, ERa coact inh, PLK1 PBD inh, ERb coact inh)
O=C(CN1CCN(C(=O)c2cccc(F)c2)CC1)NC1CCCCC1	none
COc1ccc(OC)c(N2C(=O)[C@@H]3C(c4ccccc4Cl)=NO[C@@H]3C2=O)c1	ERa coact inh 78.6, ERb coact inh 79.0
C/C(N)=C(/C#N)C(=O)CSc1nc2ccc(C)cc2[nH]1	ERb coact inh 57[fluorescence artefact?] (no result: PLK1 kinase inh, PLK1 PBD inh)
O=C(Nc1ccc2oc(-c3cccnc3)nc2c1)c1ccco1	none
COC1CCCCC1NS(=O)(=O)c1ccc(Cl)cc1 (stereo not given)	PLK1 kinase inh 68.3
CCc1nc(SCC(=O)Nc2ccc3c(c2)OCCO3)c2oc3ccccc3c2n1	ERa coact pot 233[fluorescence artefact?], ERa coact inh 64[fluorescence artefact?], ERb coact inh 57[fluorescence artefact?]
COc1ccc(CC(=O)Nc2c3c(nn2-c2cccc(Cl)c2)CS(=O)(=O)C3)cc1	none
Cn1ncc2c(NCCc3ccccc3)nc(Cl)nc21	none (no result: PLK1 kinase inh, ERa coact pot, ERa coact inh, PLK1 PBD inh, ERb coact inh)
Fc1ccc(-c2nc3ccncc3[nH]2)cc1	PLK1 kinase inh 65 (no result: ERa coact pot, ERa coact inh, ERb coact inh, Smad3 FoxH1 inh)
